Data: PubChem BioAssay (NCI)
The panel holds about 79,000 compounds, 15% with a hit somewhere; the sample as a whole holds those more often. Values without a mark were called inactive. The source made the active and inactive calls. No stated cut-off is given here; in the data, active means growth inhibition above about 70%; inactive means the rest.

What was measured:
[1] = NCI Yeast Anticancer Drug Screen. Data for the rad50 strain (AID 155);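 further: 0% = growth of vehicle-only cultures of the same strain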; conditions: S. cerevisiae rad50 strain growth inhibition; at 50.0 µM; hits give high values
In short: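 Readout: growth inhibition relative to vehicle-treated cultures. Compound exposure was carried out in a genetically defined yeast strain deficient in DNA damage repair.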

[2] = NCI Yeast Anticancer Drug Screen. Data for the mec2-1 strain (AID 157); conditions: S. cerevisiae mec2-1 strain, at 50.0 µM, hits give high values
In short: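 Test agents were screened against the mec2-1 yeast strain, with defined DNA repair or cell cycle alteration. Growth was scored as inhibition against vehicle-only controls.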

[3] = NCI Yeast Anticancer Drug Screen. Data for the sgs1 mgt1 strain (AID 161);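 further: 0% = growth of cultures given vehicle only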; conditions: S. cerevisiae sgs1 mgt1 strain, at 50.0 µM, hits give high values
In short: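 Read-out: growth inhibition vs vehicle controls. Cells: mutant yeast strain deficient in DNA damage repair.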

[4] = NCI Yeast Anticancer Drug Screen. Data for the cln2 rad14 strain (AID 165);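 further: 0% = growth equal to vehicle treated cultures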; conditions: S. cerevisiae cln2 rad14 strain, at 50.0 µM, hits give high values
In short: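 Growth of compound-exposed yeast (cln2 rad14 genotype) measured and expressed as inhibition relative to vehicle.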

[5] = NCI Yeast Anticancer Drug Screen. Data for the bub3 strain (AID 167); conditions: S. cerevisiae bub3 mutant strain, at 50.0 µM, hits give high values
In short: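 Readout: yeast growth inhibition, expressed relative to vehicle-only wells. The test organism is a mutant strain from a panel with lesions in DNA repair or checkpoint genes.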

[6] = NCI Yeast Anticancer Drug Screen. Data for the mlh1 rad18 strain (AID 175); conditions: S. cerevisiae mlh1 rad18 strain growth inhibition; at 50.0 µM; hits give high values
In short: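 In this whole-cell yeast screen, a strain with altered DNA damage repair is challenged with compound, and its growth is measured against matched vehicle-treated controls.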

Compound: CCOc1cc(N)nc(N)n1
- growth inhibition [1]: 13.1%
- growth inhibition [2]: -10.3%
- growth inhibition [3]: 7.15%
- growth inhibition [4]: 5.9%
- growth inhibition [5]: 5.65%
- growth inhibition [6]: -7.75%

Compound: O=C1CNC(=O)N1c1ccccc1
- growth inhibition [1]: 7.35%
- growth inhibition [2]: 5.75%
- growth inhibition [3]: 4.4%
- growth inhibition [4]: -9.2%
- growth inhibition [5]: 5.65%
- growth inhibition [6]: 3.8%

Compound: O=C(O)c1onc2ccccc12
- growth inhibition [1]: -17.9%
- growth inhibition [2]: -15.1%
- growth inhibition [3]: -35.2%
- growth inhibition [4]: -7.7%
- growth inhibition [5]: -5.15%
- growth inhibition [6]: -29.8%

Compound: CCC1C(OC)=CC(CC)(CO)C=C1OC (centres undefined)
- growth inhibition [1]: 4.35%
- growth inhibition [2]: -3.45%
- growth inhibition [3]: 6.15%
- growth inhibition [4]: 14.2%
- growth inhibition [5]: 6.8%
- growth inhibition [6]: -6.3%

Compound: CCN(c1ccccc1)S(=O)(=O)c1cc(N)ccc1C
- growth inhibition [1]: -23.8%
- growth inhibition [2]: -10.7%
- growth inhibition [3]: 2.55%
- growth inhibition [4]: -2.8%
- growth inhibition [5]: -0.25%
- growth inhibition [6]: 4.55%

Compound: O=C(O[C@H]1[C@@H]2C=CO[C@@H](OC3OC(CO)C(O)C(O)C3O)[C@@H]2[C@@]2(CO)O[C@@H]12)c1ccc(O)c(O)c1 (some centres undefined)
- growth inhibition [1]: -20.3%
- growth inhibition [2]: -40%
- growth inhibition [3]: -4.6%
- growth inhibition [4]: 3.1%
- growth inhibition [5]: -8.35%
- growth inhibition [6]: 0.4%

Compound: Cc1c(C)c(O)c(SC(CC(=O)O)C(=O)O)c(C)c1O (centres undefined)
- growth inhibition [1]: 14.8%
- growth inhibition [2]: 37.8%
- growth inhibition [3]: 41.1%
- growth inhibition [4]: 1.65%
- growth inhibition [5]: 21.7%
- growth inhibition [6]: 44.1%

Compound: COc1cc(=O)cc2n(c1=O)CCC2
- growth inhibition [1]: -8.45%
- growth inhibition [2]: -5.05%
- growth inhibition [3]: -13.2%
- growth inhibition [4]: -28%
- growth inhibition [5]: 8.5%
- growth inhibition [6]: -2.25%

Compound: O/N=C1/CC2CCCCC2CC1(O)c1ccccc1 (centres undefined)
- growth inhibition [1]: 17.3%
- growth inhibition [2]: 19.1%
- growth inhibition [3]: 17.6%
- growth inhibition [4]: 18.4%
- growth inhibition [5]: -3.55%
- growth inhibition [6]: 30.4%

Compound: NN1C(=O)Cc2ccc(Cl)cc21
- growth inhibition [1]: 9.1%
- growth inhibition [2]: -0.7%
- growth inhibition [3]: -2.9%
- growth inhibition [4]: -33.5%
- growth inhibition [5]: -3.15%
- growth inhibition [6]: 2.1%

Compound: O=c1[nH]c(NCc2ccc(Cl)cc2)nc2nc[nH]c12
- growth inhibition [1]: 0.85%
- growth inhibition [2]: -3.85%
- growth inhibition [3]: -19.5%
- growth inhibition [4]: 12.2%
- growth inhibition [5]: -8.55%
- growth inhibition [6]: -46.4%

Compound: CNc1nc2c(C)ccc3nc(N(C)C)nc-3c2n1C
- growth inhibition [1]: 0.6%
- growth inhibition [2]: -22.2%
- growth inhibition [3]: 4.4%
- growth inhibition [4]: 16.4%
- growth inhibition [5]: 20.1%
- growth inhibition [6]: 14.8%

Compound: c1ccc(Cc2[nH]nc(-c3ccccc3)c2N=Nc2ccccc2)cc1
- growth inhibition [1]: 5.55%
- growth inhibition [2]: -34.9%
- growth inhibition [3]: 2.65%
- growth inhibition [4]: -16.4%
- growth inhibition [5]: 8.45%
- growth inhibition [6]: -6.1%

Compound: O=CC(Cc1ccccc1)C(=O)CCc1ccccc1.[Cu+2] (centres undefined)
- growth inhibition [1]: 40.1%
- growth inhibition [2]: 13.9%
- growth inhibition [3]: 4.95%
- growth inhibition [4]: -48.6%
- growth inhibition [5]: 0.4%
- growth inhibition [6]: 2.55%

Compound: Cc1cccc(C)c1NC(=O)CNc1ncccn1
- growth inhibition [1]: -14.3%
- growth inhibition [2]: 1%
- growth inhibition [3]: 3.7%
- growth inhibition [4]: -4.7%
- growth inhibition [5]: 19.1%
- growth inhibition [6]: 4.65%

Compound: CCOC(=O)NC(OCCN(C)C)(C(F)(F)F)C(F)(F)F
- growth inhibition [1]: -32.4%
- growth inhibition [2]: 25.9%
- growth inhibition [3]: -53.5%
- growth inhibition [4]: 3.3%
- growth inhibition [5]: -4.15%
- growth inhibition [6]: 31.1%

Compound: C=CCOC(=O)NC(CCC(=O)OC)C(=O)O (centres undefined)
- growth inhibition [1]: -0.5%
- growth inhibition [2]: -2.1%
- growth inhibition [3]: -6.25%
- growth inhibition [4]: -9.3%
- growth inhibition [5]: -2.45%
- growth inhibition [6]: -0.2%

Compound: O/N=C/C(=Nc1cccc2ccccc12)NO
- growth inhibition [1]: -11.1%
- growth inhibition [2]: -12.8%
- growth inhibition [3]: -12.1%
- growth inhibition [4]: -10.3%
- growth inhibition [5]: -5.7%
- growth inhibition [6]: 13.9%

Compound: Cc1nnsc1-c1nc2ccccc2[nH]1
- growth inhibition [1]: 22.2%
- growth inhibition [2]: 1.95%
- growth inhibition [3]: 9.35%
- growth inhibition [4]: 20.1%
- growth inhibition [5]: 32.5%
- growth inhibition [6]: 38.4%

Compound: C/C(=C/C(=O)Nc1ccc2ccccc2c1)Nc1ccc2ccccc2c1
- growth inhibition [1]: -5.4%
- growth inhibition [2]: 6.65%
- growth inhibition [3]: 5.9%
- growth inhibition [4]: -8.95%
- growth inhibition [5]: 10.4%
- growth inhibition [6]: -15.1%

Compound: O=C(O)CC(NC(=O)/C(=C/c1ccccc1)NC(=O)c1ccccc1)C(=O)O (centres undefined)
- growth inhibition [1]: -2.45%
- growth inhibition [2]: 0.65%
- growth inhibition [3]: 2.95%
- growth inhibition [4]: 6.85%
- growth inhibition [5]: 25.1%
- growth inhibition [6]: -22.1%

Compound: CCc1c(NCCO)c(C(=O)NCCO)c2nc3ccccc3n2c1NCCO
- growth inhibition [1]: 2.2%
- growth inhibition [2]: 9.65%
- growth inhibition [3]: -3.1%
- growth inhibition [4]: -14.1%
- growth inhibition [5]: -7.3%
- growth inhibition [6]: 11.8%

Compound: CC(=O)OC[C@@H](COC(=O)/C=C/c1ccc(O)cc1)OC1OC(CO)C(O)C(O)C1O (some centres undefined)
- growth inhibition [1]: -1.45%
- growth inhibition [2]: -37.2%
- growth inhibition [3]: -21.8%
- growth inhibition [4]: 1.7%
- growth inhibition [5]: -17.1%
- growth inhibition [6]: -1.8%

Compound: CCOC(=O)CC(CSCP(=O)(OCC)OCC)C(=O)OCC (centres undefined)
- growth inhibition [1]: 5.15%
- growth inhibition [2]: -1.35%
- growth inhibition [3]: 13.2%
- growth inhibition [4]: 3.4%
- growth inhibition [5]: 9.55%
- growth inhibition [6]: 16.2%

Compound: CCOC(=O)C(=NNc1cc(OC)c(Cl)cc1OC)C(=O)OCC
- growth inhibition [1]: 8.25%
- growth inhibition [2]: -9.95%
- growth inhibition [3]: -7.4%
- growth inhibition [4]: -25.4%
- growth inhibition [5]: 1.7%
- growth inhibition [6]: 6.05%

Compound: CCOC(=O)NNC(=O)c1ccccc1N(C)C
- growth inhibition [1]: -12.4%
- growth inhibition [2]: -18.6%
- growth inhibition [3]: -7.05%
- growth inhibition [4]: -13.7%
- growth inhibition [5]: 25.1%
- growth inhibition [6]: -4.45%

Compound: O=C(/C(=N\Nc1ccc([N+](=O)[O-])cc1[N+](=O)[O-])c1ccccc1)c1ccccc1
- growth inhibition [1]: -11.6%
- growth inhibition [2]: -11.7%
- growth inhibition [3]: -2.5%
- growth inhibition [4]: -20.8%
- growth inhibition [5]: 2.95%
- growth inhibition [6]: -1.3%

Compound: COc1cc2oc(-c3ccc(O)cc3)cc(=O)c2c(OC)c1OC
- growth inhibition [1]: -4.35%
- growth inhibition [2]: -5.95%
- growth inhibition [3]: -2.35%
- growth inhibition [4]: -26.7%
- growth inhibition [5]: 17.9%
- growth inhibition [6]: 12.3%

Compound: CC12CCC(=O)N1[C@@H](c1ccccc1)[C@@H](c1ccccc1)O2 (some centres undefined)
- growth inhibition [1]: 25.6%
- growth inhibition [2]: -12.6%
- growth inhibition [3]: -0.85%
- growth inhibition [4]: 15.4%
- growth inhibition [5]: 3.65%
- growth inhibition [6]: 5.9%

Compound: CC(C)CCOC(=O)NC1c2ccccc2Oc2ccccc21
- growth inhibition [1]: -10%
- growth inhibition [2]: 3.55%
- growth inhibition [3]: 3.65%
- growth inhibition [4]: 18%
- growth inhibition [5]: 0.1%
- growth inhibition [6]: -1.3%

Compound: O=CN(Cc1cnccn1)Cc1cnccn1
- growth inhibition [1]: -2.8%
- growth inhibition [2]: 7.3%
- growth inhibition [3]: -6.75%
- growth inhibition [4]: -33.1%
- growth inhibition [5]: 7%
- growth inhibition [6]: -14.2%

Compound: Cc1nc(N)c(N=O)c(=O)[nH]1
- growth inhibition [1]: 13.2%
- growth inhibition [2]: 8.75%
- growth inhibition [3]: 14.2%
- growth inhibition [4]: 9.5%
- growth inhibition [5]: 10.9%
- growth inhibition [6]: 7.35%

Compound: COc1ccc(C2C(Cl)C(=O)N2NC(=O)c2ccccc2O)cc1OC (centres undefined)
- growth inhibition [1]: 2.85%
- growth inhibition [2]: -12.1%
- growth inhibition [3]: -18.6%
- growth inhibition [4]: 15.4%
- growth inhibition [5]: -22.4%
- growth inhibition [6]: -34.1%

Compound: O=C1Nc2c(Cl)cc(Cl)cc2C1=O
- growth inhibition [1]: 7.9%
- growth inhibition [2]: 45.1%
- growth inhibition [3]: 37.7%
- growth inhibition [4]: -2.75%
- growth inhibition [5]: 38%
- growth inhibition [6]: 91.8% (active)

Compound: CCOc1ccc(Br)cc1/C=N\NC(=O)c1ccccc1N(C)C
- growth inhibition [1]: -8.8%
- growth inhibition [2]: -11.6%
- growth inhibition [3]: -16.8%
- growth inhibition [4]: -23.6%
- growth inhibition [5]: -2.25%
- growth inhibition [6]: -11.2%

Compound: Cc1ccc(NC(=NCCCN(C)C)C(c2ccccc2)c2ccccc2)cc1
- growth inhibition [1]: -2.7%
- growth inhibition [2]: -0.25%
- growth inhibition [3]: -5.4%
- growth inhibition [4]: 0.4%
- growth inhibition [5]: 11.4%
- growth inhibition [6]: 13.4%

Compound: CS(=O)(=O)Nc1nc2ccccc2c(=O)o1
- growth inhibition [1]: -50.8%
- growth inhibition [2]: -21.9%
- growth inhibition [3]: -15.3%
- growth inhibition [4]: -39.7%
- growth inhibition [5]: 3.75%
- growth inhibition [6]: 4.85%

Compound: CCC1=C[C@H]2CN(CCc3c([nH]c4ccccc34)[C@@](C(=O)OC)(c3cc4c(cc3OC)N(C)[C@H]3[C@@](O)(C(=O)NC)[C@H](OC(C)=O)[C@]5(CC)C=CCN6CC[C@]43[C@@H]65)C2)C1
- growth inhibition [1]: 2.65%
- growth inhibition [2]: -1.75%
- growth inhibition [3]: 12.8%
- growth inhibition [4]: -2.05%
- growth inhibition [5]: 16.4%
- growth inhibition [6]: -12.4%

Compound: COc1ccc([N+](=O)[O-])cc1F
- growth inhibition [1]: 10.9%
- growth inhibition [2]: -12.8%
- growth inhibition [3]: 5.5%
- growth inhibition [4]: -6.9%
- growth inhibition [5]: 8.25%
- growth inhibition [6]: 31.8%
